Screening results as filed in PubChem.
An excerpt weighted towards active compounds, which were near 4.1% of everything screened.
ssDAF-12 act = activators of S. stercoralis DAF-12 nuclear receptor | AID 652126 | 370,000 compounds, 1% hits | activation, % at 6.8 µM | HEK293 ssDAF-12/GRIP1 lit1-tk-luc reporter, luminescence; % of 3 µM dafachronic acid response;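 active means activation above the mean over all tested compounds plus 3 SD, cut at about 0.9% in these data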
hgDAF12 agonist = hgDAF-12 agonism, primary luciferase screen; activation, % at 6.8 µM; AID 687014; HEK293 GAL4-hgDAF12 UAS-luciferase reporter, agonist luminescence; normalized to butyrate control; 370,000 compounds, 1.8% hits;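 active means activation above a cutoff set at the mean of all screened compounds plus 3 SD, cut at about 10% in these data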
hcDAF12 agonist = H. contortus DAF-12 activation, primary screen; HEK293 hcDAF-12 lit1-tk-luc reporter, luminescence; 0% DMSO, 100% Δ7-dafachronic acid; 370,000 compounds, 1.4% hits; activation, % at 6.8 µM;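 active means activation above the mean of all tested compounds plus 3 SD, cut at about 5.5% in these data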
DAX1 inh-1 = NR0B1 (DAX1) inhibition; HEK293 Gal4-DAX1 luciferase reporter, luminescence; 340,000 compounds, 0.99% hits; inhibition, % at 6.75 µM; P51843;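 active means inhibition above the mean over all tested compounds plus 3 SD, cut at about 4.2% in these data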;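 further: inhibition shows as a rise in luminescence from relieved DAX1 repression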
Target sequence (P51843 207-470 limits assumed): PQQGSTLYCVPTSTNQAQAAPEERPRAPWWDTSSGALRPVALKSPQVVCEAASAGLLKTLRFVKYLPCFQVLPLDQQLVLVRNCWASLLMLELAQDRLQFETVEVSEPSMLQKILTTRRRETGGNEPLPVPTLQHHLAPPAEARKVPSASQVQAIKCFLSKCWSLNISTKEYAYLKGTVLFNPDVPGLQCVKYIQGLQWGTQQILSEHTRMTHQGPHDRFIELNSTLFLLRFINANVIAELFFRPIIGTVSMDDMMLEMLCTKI
DAX1 inh-2 = inhibitors of DAX1 repression of SF-1 activated StAR promoter; HEK293T StAR-luciferase reporter, SF-1/DAX-1 repression relief; inhibition, % at 6.8 µM; 370,000 compounds, 1.1% hits;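 active means inhibition above the mean over all tested compounds plus 3 SD, cut at about 3.6% in these data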;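 further: higher inhibition means more luminescence from relief of DAX-1 repression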
Each line names hits and unclear results; the compound was inactive in the other large screens.

CCC(=O)N1CCC(C(=O)NC2CCCc3ccccc32)CC1 (stereo unspecified)	none (no result: DAX1 inh-1)
O=C(C1CCCN(S(=O)(=O)c2ccc(F)cc2)C1)N1CCN(Cc2ccccc2)CC1 (stereo unspecified)	none (no result: DAX1 inh-1)
Cn1c(=O)c(=O)n(C)c2cc(S(=O)(=O)N3CCN(Cc4ccc5c(c4)OCO5)CC3)ccc21	none (no result: DAX1 inh-1)
Cc1ccc(NC(=O)COC(=O)CC2CC3CCC2C3)cc1S(=O)(=O)N1CCOCC1 (stereo unspecified)	DAX1 inh-2 3.6
O=C(CSc1nnc(-c2ccco2)n1-c1ccc(Cl)cc1)Nc1ccccc1-c1ccccc1	none (no result: DAX1 inh-1)
COc1cccc(-c2nnc(SCC(=O)Nc3cccc4ccccc34)n2Cc2ccco2)c1	none (no result: DAX1 inh-1)
CCCCC(CC)c1nnc(NC(=O)c2cccs2)s1 (stereo unspecified)	none
O=C(NC1CCCC1)C1CCCN(S(=O)(=O)c2cccc3cccnc23)C1 (stereo unspecified)	none
O=C(C1=C(O)C(=O)N(CC2CCCO2)C1c1ccc(Cl)cc1)c1ccco1 (stereo unspecified)	none
CCOC(=O)c1[nH]c(=O)[nH]c1CSCCO	none
Fc1ccc(-n2nnc(-c3ccccc3Cl)n2)cc1	none
O=C(COc1ccccc1)NCC(=O)Nc1ccncc1	hgDAF12 agonist 11
CCc1noc(C)c1C(=O)Nc1nc2ccc(F)cc2s1	DAX1 inh-2 3.9
CCCNC(=O)C1CC(=O)N(c2ccc(OCc3ccc(F)cc3)cc2)C1 (stereo unspecified)	hgDAF12 agonist 13, hcDAF12 agonist 5.9
CC(C)CNS(=O)(=O)/C=C/c1ccccc1CNC(=O)OC(C)(C)C	none (no result: DAX1 inh-1)
COc1ccc(-c2c(C)nc3c(-c4ccsc4)cnn3c2N)cc1	DAX1 inh-1 5.2
COc1ccc(N(CC(=O)Nc2cc(Cl)ccc2OC)C2=NC3CS(=O)(=O)CC3S2)cc1 (stereo unspecified)	none
COC(=O)c1ccc2nc(-c3ccc(C)cc3)c(CC3CCCCC3)n2c1	ssDAF-12 act 1.8, DAX1 inh-2 3.9 (no result: DAX1 inh-1)
COc1ccc2sc(-c3ccccc3OC)c(-c3ccc(SC)cc3)c2c1	DAX1 inh-2 3.8 (no result: DAX1 inh-1)
CC(OC(=O)c1ccc(Cl)nc1)C(=O)NC1(C#N)CCCCC1 (stereo unspecified)	DAX1 inh-1 4.5
CCC(=O)NCCc1nc2cc(NC(=O)c3ccccc3OC)ccc2n1C	none
N=C1SC(c2ccccc2)C(=O)N1c1ncc(Cc2ccccc2)s1 (stereo unspecified)	hgDAF12 agonist 13
O=C(Cn1nnc(-c2ccncc2)n1)Nc1ccc(F)cc1F	none (no result: DAX1 inh-1)
CCOC(=O)[C@]12CCCC3=C1N(CCC3)C(=O)[C@@H](CC(=O)NCc1ccc(OC)c(OC)c1)C2	none (no result: DAX1 inh-1)
O=C(Nc1nc2ccccc2s1)c1ccc2sc([C@H]3C[C@H](O)[C@@H](CO)O3)nc2c1	hgDAF12 agonist 11 (no result: DAX1 inh-1)
C(#CC1=CCCCC1)CNCC1CC1	none (no result: DAX1 inh-1)
CCCCNC(=O)C[C@H]1C[C@@]2(C(=O)OC)C(=C[C@H](C3CCCC3)O[C@@H]2C)N(Cc2ccc(Cl)cc2Cl)C1=O	none (no result: DAX1 inh-1)
CSc1nc(/C=C2\C=Nc3ccccc32)c(O)n1C	ssDAF-12 act 0.9, hcDAF12 agonist 6.4
CN1C(=O)c2cc(NS(=O)(=O)c3cccc(F)c3)ccc2OC[C@@H]2O[C@H](CC(=O)O)CC[C@H]21	none (no result: DAX1 inh-1)
COC(=O)[C@]12C[C@H](CC(=O)NCC34CC5CC(CC(C5)C3)C4)C(=O)N(Cc3ccco3)C1=C[C@H](COCc1ccccc1)O[C@@H]2C	none (no result: DAX1 inh-1)
CC(C)Oc1ccc2c(=O)c(-c3ccccc3)coc2c1	hgDAF12 agonist 14, DAX1 inh-2 8.3
Cc1sc(NC(=O)c2ccccc2F)c(CN2CCCCC2)c1C	hcDAF12 agonist 6.2
COc1cccc2cc(-c3nc4ccccc4o3)c(=O)oc12	hgDAF12 agonist 11, DAX1 inh-1 4.4
Cn1cc(Cl)c(-c2nc3ccccc3[nH]2)n1	hgDAF12 agonist 12.0
O=C(Nc1sc2c(c1CN1CCOCC1)CCC2)c1ccc(F)cc1	hcDAF12 agonist 5.9
O=C(N[C@@H](Cc1ccccc1)C(=O)NCP(=O)(O)OC(Cc1ccccc1)C(=O)O)OCc1ccccc1 (stereo partly specified)	none (no result: DAX1 inh-1, DAX1 inh-2)
O=C1C(=O)N(Cc2ccc(-c3ccc(F)nc3)cc2)c2ccc(OC(F)(F)F)cc21	none (no result: DAX1 inh-1, DAX1 inh-2)
COc1cc(-c2csc(C)n2)ccc1O	DAX1 inh-1 4.3
CC(=O)c1ccc(NS(=O)(=O)c2cccc(C)c2)cc1	hgDAF12 agonist 11.9
CC1(C)CC(=O)C=C(Nc2ccccc2NC(=O)c2cc(F)cc(F)c2)C1	none (no result: DAX1 inh-1)
Cc1ccccc1C(=O)NNC(=O)c1cccn1C	DAX1 inh-2 4.0
O=C(Nc1nc2ncccn2c1-c1ccc(F)c(F)c1)c1ccccc1	none (no result: DAX1 inh-1)
COC(=O)[C@]12C[C@H](CC(=O)N3CCC(c4ccccc4)CC3)C(=O)N(Cc3ccc(Cl)cc3Cl)C1=C[C@H](C1CCCC1)O[C@@H]2C	none (no result: DAX1 inh-1)
CC(/C=N/NC(=O)c1cccc(F)c1)=C\c1ccccc1	hgDAF12 agonist 12
COc1cc(C(=O)NC2CCCCN(Cc3cccc(C(F)(F)F)c3)C2=O)cc(OC)c1OC (stereo unspecified)	none (no result: DAX1 inh-1)
O=C(N/N=C/c1ccccc1[N+](=O)[O-])c1cnccn1	DAX1 inh-1 4.3
COc1cccc(CSc2nc3ccccc3[nH]2)c1	hgDAF12 agonist 13
C[C@@H]1CN([C@H](C)CO)C(=O)c2cc(NC(=O)Nc3ccc(F)cc3)ccc2O[C@@H](C)CCCCO[C@@H]1CN(C)C(=O)CCCN(C)C	none (no result: DAX1 inh-1)
COc1cc(/C=C2/SC(=S)N(Cc3ccccc3)C2=O)ccc1OCC(=O)O	none
Nc1ccc(O)c(-c2nc3ccccc3s2)c1	ssDAF-12 act 1.2
CCCCCCCCN1C(=O)[C@@H](CC(=O)NCCCN2CCCC2=O)C[C@@]2(C(=O)OC)C1=C[C@H](C(C)C)O[C@@H]2C1CC1	none (no result: DAX1 inh-1)
Nc1nc2c(C(=O)N3CCOCC3)nnn2c2ccccc12	DAX1 inh-1 6.2
COc1cccc(-c2ccc(CC[C@H]3O[C@H]4CC[C@@H](CO)O[C@H]4C[C@H]3NC(=O)c3cnccn3)cc2)c1	none (no result: DAX1 inh-1)
CCn1cc(C(=O)N2CCc3ccccc32)c(=O)c2cc(S(=O)(=O)N3CCOCC3)ccc21	hcDAF12 agonist 5.9
CN(C)N1C(N)=C(C#N)C(c2cccs2)C2=C1CC(C)(C)CC2=O (stereo unspecified)	ssDAF-12 act 2.0 (no result: DAX1 inh-1)
CCN(CC)c1ccc(/C=N/NC(=O)c2c[nH]c3ccccc23)cc1	hcDAF12 agonist 5.9
CCOc1ccc(CN2CCN(C/C=C/c3ccc(OC)cc3)CC2CCO)cc1 (stereo unspecified)	none
CCCCNC(=O)C[C@@H]1C(=O)N(CCc2ccc(Cl)cc2)C2=CCCCC[C@]21C(=O)OC	none (no result: DAX1 inh-1)
CC(=O)Nc1ccc2c(c1)Cc1c(F)cccc1-2	hgDAF12 agonist 10.9, DAX1 inh-2 4.3
Cc1cccc2c(C(=O)O)c3cccc(C)c3nc12	ssDAF-12 act 1.3
Cc1ccc2nc(C3CCCCC3)c(CC(C)(C)C)n2c1	none (no result: DAX1 inh-1)
COC(=O)[C@@H](Cc1ccccc1)NC(=O)NCCc1ccc(OC)c(OC)c1	DAX1 inh-1 4.3
N/C(=N\OC(=O)c1ccco1)c1cccc([N+](=O)[O-])c1	hgDAF12 agonist 13
Cc1cc2c(C)ccc(C)c2nc1SCC(=O)c1cccs1	none
COc1cccc2cc(C(=O)N3CCCc4ccccc43)oc12	none
Cc1nn(Cc2ccccc2)c(Cl)c1C(=O)NCCc1ccccc1	hgDAF12 agonist 11, DAX1 inh-2 3.8
CC(=O)c1ccccc1NS(=O)(=O)c1ccccc1Cl	hgDAF12 agonist 12.0
O=C(NNc1nc2c(F)cccc2s1)c1ccc(F)cc1	ssDAF-12 act 1.3
NNc1nc2c(-c3ccc(F)cc3)nnn2c2ccccc12	ssDAF-12 act 1.3, hgDAF12 agonist 10, hcDAF12 agonist 6.4
COc1cccc(C2NC(=O)CCC2[N+](=O)[O-])c1OC (stereo unspecified)	none
Nc1nc(-c2cc3ccccc3o2)cs1	DAX1 inh-1 5.2
